IL-1B inflam inh: inflammasome signaling inhibition, IL-1 beta readout; THP-1 LPS/ATP IL-1B secretion, AlphaLISA, 16 h; hits give low values; activity change, % at 57.5 µM; hit rate 4.7% among 360,000; AID 743279; in the data active = activity change below about -50%; inconclusive = mostly about -30% to -49%; note: % is set by controls: 0 for no effect and ±100 for the full control effect
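Secreted IL-1B measured by AlphaLISA bead assay after 16 h compound exposure of THP-1 cells; compounds (final up to 57.5 uM) added 1 h before LPS (250 ng/mL) and ATP (1.25 mM) stimulation; lower signal means less secretion.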
DT40 TDP1 CPT: DT40-hTDP1 cell growth loss with CPT | chicken DT40 Tdp1-/-;hTDP1 cells + 20 nM CPT, ATP luminescence, 48 h | Potency, µM (series often up to 46.2 µM), for the others: top-dose activity change, negative = growth inhibition, usual class: inhibitors | hit rate 12% among 420,000; note: potency is the fitted concentration of half-maximal effect; % is set by controls: 0 for no effect and ±100 for the full control effect; nearly all actives have a fitted effect of over 55% in size
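Chicken DT40 Tdp1-/- cells stably complemented with human TDP1 were seeded at 400 cells/well in medium containing 20 nM camptothecin, exposed to pin-transferred compounds, and grown at 37 °C for at least 48 hr. Viability was read as ATP luminescence.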
TDP1 cell noCPT: qHTS for Inhibitors of human tyrosyl-DNA phosphodiesterase 1 (TDP1): qHTS in cells in absence of CPT; DT40 Tdp1-/- hTDP1 cells, no CPT, ATP luminescence, 48 h; Potency, µM (highest dose often 46.2 µM), for the others: at the top dose activity change, negative = growth inhibition, most hits filed as inhibitors; hit rate 15% among 420,000; AID 686978, 2013; note: potency is the fitted concentration of half-maximal effect; % is set by controls: 0 for no effect and ±100 for the full control effect; nearly all actives have a fitted effect of over 55% in size
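Chicken DT40 Tdp1-/- cells stably complemented with human TDP1 were seeded at 400 cells/well with DMSO in place of 20 nM camptothecin. After compound pinning, cells grew at least 48 hr at 37 °C; viability read by CellTiter-Glo luminescence.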
Chronic BCR inh: chronic active BCR signaling inhibition. Potency, µM (doses to about 46.1 µM), without a hit: top-dose activity change, negative = inhibition, most hits filed as inhibitors. hit rate 0.05% among 340,000. AID 493014. ABC-DLBCL IkBa-CBG/CBR reporter, luminescence ratio, 4 h; active = well fitted inhibition curve with a large enough effect in the signal ratio, with a control signal flat, not every such curve was filed as active; inconclusive = small, poorly fitted or top-dose-only effect, or effect the other way, or a change in a side signal; the % refers to the signal ratio;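 note: potency is the fitted concentration of half-maximal effect; plate controls were basal doxycycline-induced cells for no effect and cells given 10 µM MG132 for full effect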
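Compounds up to 46 uM were incubated four hours with TMD8 cells whose green CBG68 luciferase is fused to IkappaBalpha; red CBR luminescence normalised the signal, and concentration-effect curves were fitted to fusion, red and ratio data.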
MCF10A rereplic: inducers of DNA re-replication in MCF 10A breast cells; Potency, µM (top dose mostly 46.1 µM), for the others: at the highest dose activity, positive = re-replication, most hits filed as activators; hit rate 2.9% among 350,000; MCF 10A DNA re-replication, Hoechst nuclear intensity, 48 h; note: potency is the fitted concentration of half-maximal effect; % of control where 0% means no effect; nearly all actives have a fitted effect of over 50% in size
SW480 rereplic: inducers of DNA re-replication in SW480 colon cancer cells. SW480 DNA re-replication, Hoechst DNA content imaging, 48 h. Potency, µM (titrated, usually from 46.1 µM), for the others: at the top dose re-replication activation, actives largely listed as activators. hit rate 1.8% among 340,000. AID 624297; note: potency is the fitted concentration of half-maximal effect; % of control where 0% means no effect; nearly all actives have a fitted effect of over 55% in size
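Image-based DNA-content assay: after two days of treatment, nuclei were labelled with the DNA dye Hoechst and imaged, and hits were compounds raising the count of nuclei showing high fluorescence intensity.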
Numbers without * were called inactive. Shown are actives, neighbours in structure and some others; about 19% of the full set was active somewhere. Unless noted, calls come from the whole dose curve; as a rule, active = well fitted curve in the direction sought with a large enough effect; inconclusive = small, poorly fitted or top-dose-only effect, or another doubt; inactive = no such curve, though single readings can be large; an effect the other way counts as inactive or inconclusive.

COc1cc(NC(=O)Cc2nn(C)c(=O)c3ccccc23)cc(OC)c1OC was read as IL-1B inflam inh 28.7, DT40 TDP1 CPT inconclusive, TDP1 cell noCPT inconclusive, Chronic BCR inh 0.7%, MCF10A rereplic 6.4% and SW480 rereplic -8.4%.
For COc1nc2ccccc2nc1CCC(=O)O the results were IL-1B inflam inh 25.4, DT40 TDP1 CPT 0.3%, TDP1 cell noCPT 6.5%, Chronic BCR inh 9.6%, MCF10A rereplic -4.2% and SW480 rereplic -13.2%.
Screening C=CCC[C@@H](Cc1ccc(F)cc1)C(=O)OC[C@@H](Cc1ccccc1)NC(=O)[C@@H](CC=C)CC(=O)N[C@@H](CO)Cc1ccccc1 returned IL-1B inflam inh -16.8, DT40 TDP1 CPT inconclusive, TDP1 cell noCPT inconclusive, Chronic BCR inh inconclusive, MCF10A rereplic inconclusive and SW480 rereplic 2.7%.
Screening Cc1ccc(C(=O)N2CCN(CCc3ccncc3)CC2)cc1 returned DT40 TDP1 CPT 7.3% and TDP1 cell noCPT -2.7%.
For Cn1nnnc1SCCCNCc1cc(Br)ccc1OCc1ccccc1F the results were DT40 TDP1 CPT 16.4µM* and TDP1 cell noCPT 16.4µM*.
Screening O=C(NCc1ccco1)C1CC(=O)N(c2ccc(O)cc2)C1 (stereo unspecified) returned IL-1B inflam inh 14.7, DT40 TDP1 CPT 20.6µM*, TDP1 cell noCPT 25.9µM*, Chronic BCR inh 10.9%, MCF10A rereplic inconclusive and SW480 rereplic inconclusive.
`O=C(COC(=O)CCc1ccc(S(=O)(=O)N2CCOCC2)cc1)Nc1ccccc1OC(F)F` gave IL-1B inflam inh 21.2, DT40 TDP1 CPT -2.7%, TDP1 cell noCPT -10.7%, Chronic BCR inh 1.6%, MCF10A rereplic -2.4% and SW480 rereplic -6.4%.
`CCOc1ccc(NC(=S)N2CCCN(Cc3cccc(Cl)c3)C2)cc1` gave IL-1B inflam inh -60.7*, DT40 TDP1 CPT inconclusive, TDP1 cell noCPT inconclusive, Chronic BCR inh inconclusive, MCF10A rereplic inconclusive and SW480 rereplic inconclusive.
For Cc1cc(OCc2nc(N)nc(N)c2-c2ccc(Cl)c(Cl)c2)ccc1[N+](=O)[O-] the results were IL-1B inflam inh -52.6*, DT40 TDP1 CPT 0.581µM*, TDP1 cell noCPT 0.13µM*, MCF10A rereplic inconclusive and SW480 rereplic inconclusive.
`COc1ccc(S(=O)(=O)N2c3ccccc3OCC2CC(=O)O)cc1` (stereo unspecified) gave IL-1B inflam inh 17.0, DT40 TDP1 CPT inconclusive, TDP1 cell noCPT 29.1µM*, Chronic BCR inh 1.1%, MCF10A rereplic inconclusive and SW480 rereplic inconclusive.
`N#Cc1nc(-c2cccc3ccccc23)oc1NCC#CCOC(=O)c1cccs1` gave Chronic BCR inh -27.4%.
For CC(C)(C)OC(=O)C[C@H]1C/C=C\C[C@H](CC(=O)N[C@H](CO)Cc2ccccc2)C(=O)N[C@@H](Cc2ccccc2)COC1=O the results were IL-1B inflam inh 0.0, DT40 TDP1 CPT 16.4µM*, TDP1 cell noCPT 14.6µM*, Chronic BCR inh 1.2%, MCF10A rereplic 14.3% and SW480 rereplic -5.1%.
Screening COc1ccccc1N(CC(=O)N/N=C/c1c(O)ccc2ccccc12)S(C)(=O)=O returned IL-1B inflam inh -6.9, DT40 TDP1 CPT 5.17µM*, TDP1 cell noCPT 5.8µM*, Chronic BCR inh inconclusive, MCF10A rereplic inconclusive and SW480 rereplic inconclusive.
Screening CCCOc1ccc(NC(=O)CC2C(=O)N(c3ccc(C)cc3)C(=O)N2Cc2cccc(OC)c2)cc1 (stereo unspecified) returned DT40 TDP1 CPT -3.3% and TDP1 cell noCPT -11.9%.
Screening Cc1cc(=O)oc2c(C)c(OC(C)C(=O)NCC(O)c3ccccc3)ccc12 (stereo unspecified) returned IL-1B inflam inh -25.2, DT40 TDP1 CPT -9.7%, TDP1 cell noCPT 8.3%, Chronic BCR inh -1.4%, MCF10A rereplic -12.3% and SW480 rereplic -3.3%.
`CCOC(=O)C1=C(C)N=c2s/c(=C\c3ccc(O)c([N+](=O)[O-])c3)c(=O)n2C1c1ccccc1OC` (stereo unspecified) gave IL-1B inflam inh 61.1, DT40 TDP1 CPT -16.8%, TDP1 cell noCPT 18.4µM*, Chronic BCR inh 8.9%, MCF10A rereplic inconclusive and SW480 rereplic 17.1%.
For CCn1cc(C2=NC(CC(C)C)CO2)c2ccccc21 (stereo unspecified) the results were IL-1B inflam inh inconclusive, DT40 TDP1 CPT inconclusive, TDP1 cell noCPT 14.6µM*, Chronic BCR inh inconclusive, MCF10A rereplic inconclusive and SW480 rereplic inconclusive.
For Cc1ccccc1NC(=O)COC(=O)/C=C/c1cccc(C(F)(F)F)c1 the results were IL-1B inflam inh 0.7, DT40 TDP1 CPT 2.8%, TDP1 cell noCPT -5.9%, Chronic BCR inh 2.6%, MCF10A rereplic 0.5% and SW480 rereplic -12.9%.
For CCN(c1ccccc1)S(=O)(=O)c1ccc(Cl)c(NC(=O)CNCc2ccccc2OC)c1 the results were IL-1B inflam inh -13.6, DT40 TDP1 CPT inconclusive, TDP1 cell noCPT inconclusive, Chronic BCR inh -7.4%, MCF10A rereplic 16.4µM* and SW480 rereplic inconclusive.
For O=C(c1cccc(S(=O)(=O)N2CCc3ccccc32)c1)N1CCN(c2ccccc2)CC1 the results were IL-1B inflam inh inconclusive, DT40 TDP1 CPT inconclusive, TDP1 cell noCPT 29.1µM*, Chronic BCR inh inconclusive, MCF10A rereplic inconclusive and SW480 rereplic -58.2%.
For CC(C)(C)CN1CCC(n2nccc2NC(=O)c2ccccc2Cl)CC1 the results were IL-1B inflam inh 17.9, DT40 TDP1 CPT 9.2%, TDP1 cell noCPT 0.2%, Chronic BCR inh -2.1%, MCF10A rereplic -1.8% and SW480 rereplic 11.3%.
Screening O=C(CCCc1nc(-c2ccc(Cl)cc2)no1)N1CCOCC1 returned IL-1B inflam inh 10.6, DT40 TDP1 CPT 23.1µM*, TDP1 cell noCPT 16.4µM*, Chronic BCR inh -3.4%, MCF10A rereplic 2.5% and SW480 rereplic -11.2%.
COCCn1c(=O)c(-c2ccc(Cl)cc2)nc2cnc(OCc3ccccc3)nc21 was read as DT40 TDP1 CPT 16.9% and TDP1 cell noCPT 22.4%.
`Cc1ccc(C(=O)OCC(=O)c2ccc(S(=O)(=O)N3CCCCC3)cc2)o1` gave IL-1B inflam inh -10.1, DT40 TDP1 CPT -8.2%, TDP1 cell noCPT -2.3%, Chronic BCR inh -0.6%, MCF10A rereplic 14.0% and SW480 rereplic -0.7%.
Screening Cc1ccc(S(=O)(=O)/N=C(/Nc2cccc3ccccc23)c2ccc(F)cc2)cc1 returned IL-1B inflam inh inconclusive, DT40 TDP1 CPT inconclusive, TDP1 cell noCPT inconclusive, Chronic BCR inh 0.9%, MCF10A rereplic 17.0% and SW480 rereplic inconclusive.
CC1(C)C=C2C(=NN(c3ccccc3)C(N)=C2C#N)CO1 was read as IL-1B inflam inh 1.9, DT40 TDP1 CPT 13µM*, TDP1 cell noCPT inconclusive, Chronic BCR inh -2.0%, MCF10A rereplic inconclusive and SW480 rereplic -3.4%.
`CCCCNc1c(-c2ccc(Sc3ccc(OC)cc3)cc2)nc2cc(C)ccn12` gave IL-1B inflam inh -12.7, DT40 TDP1 CPT inconclusive, TDP1 cell noCPT -85.6%, Chronic BCR inh inconclusive, MCF10A rereplic 23.1µM* and SW480 rereplic inconclusive.

Compound activity (PubChem)
